# Source: PubChem BioAssay (NCATS)
# Inconclusive results are not listed. Where a call stands in place of a potency, no number is given. The source made the active and inactive calls. Calls follow the shape of the dose curve; as a rule, active = well fitted inhibition curve with a large enough effect; inconclusive = small, poorly fitted or top-dose-only effect; inactive = flat fitted curve, though single readings scatter.
# Columns and labels:
# Assay in all cases: qHTS profiling for inhibitors of Plasmodium falciparum proliferation (AID 504749); also: nearly all actives have a fitted effect of over 60% in size
# Settings in all cases: P. falciparum in erythrocytes, SYBR Green DNA, 72 h; series mostly up to 28.7 µM
# [1] = test system: CP335
# How it was run: (§1)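 Quantitative HTS: compounds pinned into medium, infected erythrocytes added (0.3% parasitemia, 2.5% hematocrit), 72 h culture at 37 C under 5% CO2. Saponin/Triton lysis with SYBR Green I, overnight RT, then fluorescence read.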
# [2] = test system: DFO2036
# How it was run: as §1
# [3] = test system: DIV14
# How it was run: as §1
# [4] = test system: DIV17
# How it was run: as §1
# [5] = test system: DIV30
# How it was run: as §1
# [6] = test system: Dd2
# How it was run: as §1
# [7] = test system: ECU
# How it was run: as §1
# [8] = test system: FAB9
# How it was run: as §1
# [9] = test system: GB4
# How it was run: as §1
# [10] = test system: HB3
# How it was run: as §1
# [11] = test system: ICS
# How it was run: as §1
# [12] = test system: JCK
# How it was run: as §1
# [13] = test system: N140
# How it was run: as §1
# [14] = test system: P93_24
# How it was run: as §1
# [15] = test system: P94_40
# How it was run: as §1
# [16] = test system: PAD
# How it was run: as §1
# [17] = test system: PC15
# How it was run: as §1
# [18] = test system: PC26
# How it was run: as §1
# [19] = test system: PC49
# How it was run: as §1
# [20] = test system: SC27B
# How it was run: as §1
# Potency is read from the fitted curve at half-maximal effect.
Compound,Potency [1],Potency [2],Potency [3],Potency [4],Potency [5],Potency [6],Potency [7],Potency [8],Potency [9],Potency [10],Potency [11],Potency [12],Potency [13],Potency [14],Potency [15],Potency [16],Potency [17],Potency [18],Potency [19],Potency [20]
CCCCC(CC)COC(=O)c1ccccc1O (stereo not given),inactive,inactive,inactive,inactive,inactive,inactive,inactive,inactive,inactive,inactive,inactive,inactive,inactive,inactive,inactive,inactive,inactive,inactive,inactive,inactive
NC(CSCC(=O)O)C(=O)O (stereo not given),inactive,inactive,inactive,inactive,inactive,inactive,inactive,inactive,inactive,inactive,inactive,inactive,inactive,inactive,inactive,inactive,inactive,inactive,inactive,inactive
Cc1cc(C(C#N)c2ccc(Cl)cc2)c(Cl)cc1NC(=O)c1cc(I)cc(I)c1O (stereo not given),inactive,inactive,inactive,inactive,inactive,inactive,inactive,inactive,inactive,inactive,inactive,inactive,inactive,inactive,inactive,inactive,inactive,inactive,inactive,inactive
Cc1ncc(COP(=O)(O)O)c(C=O)c1O,inactive,inactive,inactive,inactive,inactive,inactive,inactive,inactive,inactive,inactive,inactive,inactive,inactive,inactive,inactive,inactive,inactive,inactive,inactive,inactive
O=C1c2c(O)cccc2Cc2cccc(O)c21,inactive,inactive,inactive,inactive,inactive,inactive,inactive,inactive,inactive,inactive,inactive,inactive,inactive,inactive,inactive,inactive,inactive,inactive,inactive,inactive
C[C@](N)(Cc1ccc(O)cc1)C(=O)O,inactive,inactive,inactive,inactive,inactive,inactive,inactive,inactive,inactive,inactive,inactive,inactive,inactive,inactive,inactive,inactive,inactive,inactive,inactive,inactive
CCCCc1ncc(/C=C(\Cc2cccs2)C(=O)O)n1Cc1ccc(C(=O)O)cc1,inactive,inactive,inactive,inactive,inactive,inactive,inactive,inactive,inactive,inactive,inactive,inactive,inactive,inactive,inactive,inactive,inactive,inactive,inactive,inactive
CCCc1c(OCCCCc2nn[nH]n2)ccc(C(C)=O)c1O,inactive,inactive,inactive,inactive,inactive,inactive,inactive,inactive,inactive,inactive,inactive,inactive,inactive,inactive,inactive,inactive,inactive,inactive,,inactive
Oc1cn2c(n1)Nc1ccc(Cl)c(Cl)c1C2,inactive,inactive,inactive,inactive,inactive,inactive,inactive,inactive,inactive,inactive,,inactive,inactive,inactive,inactive,inactive,inactive,inactive,inactive,inactive
CCn1cc(C(=O)O)c(=O)c2cnc(N3CCNCC3)nc21,inactive,inactive,inactive,inactive,inactive,inactive,inactive,inactive,inactive,inactive,,inactive,inactive,inactive,inactive,inactive,inactive,inactive,inactive,inactive
NS(=O)(=O)c1cc2c(cc1Cl)NC(CSCc1ccccc1)=NS2(=O)=O,inactive,inactive,inactive,inactive,inactive,inactive,inactive,inactive,inactive,inactive,inactive,inactive,inactive,inactive,inactive,inactive,inactive,inactive,inactive,inactive
O=c1cc[nH]c(=O)[nH]1,inactive,inactive,inactive,inactive,inactive,inactive,inactive,inactive,inactive,inactive,inactive,inactive,inactive,inactive,inactive,inactive,inactive,inactive,inactive,inactive
Nc1ncnc2c1ncn2[C@@H]1O[C@H](CO)[C@@H](O)[C@H]1O,inactive,inactive,inactive,inactive,inactive,inactive,inactive,inactive,inactive,inactive,inactive,inactive,inactive,,inactive,inactive,inactive,inactive,inactive,inactive
O=C(O)c1ccccc1O,inactive,inactive,inactive,inactive,inactive,inactive,inactive,inactive,inactive,inactive,inactive,inactive,inactive,inactive,inactive,inactive,inactive,inactive,inactive,inactive
CC(CN1c2ccccc2Sc2ccccc21)N(C)C (stereo not given),inactive,inactive,inactive,inactive,inactive,,inactive,inactive,,inactive,inactive,inactive,4.47 µM (active),,inactive,inactive,inactive,inactive,inactive,
Cc1c(Cl)cccc1Nc1ccccc1C(=O)O,inactive,inactive,inactive,inactive,inactive,inactive,inactive,inactive,inactive,,,inactive,inactive,inactive,inactive,inactive,inactive,inactive,inactive,inactive
CC1=C(CC(=O)O)c2cc(F)ccc2/C1=C\c1ccc(S(C)=O)cc1 (stereo not given),inactive,inactive,inactive,inactive,inactive,inactive,inactive,inactive,inactive,inactive,,inactive,inactive,inactive,inactive,inactive,inactive,inactive,inactive,inactive
CCCn1cnc2c1c(=O)n(CCCCC(C)=O)c(=O)n2C,inactive,inactive,inactive,,inactive,inactive,inactive,inactive,,inactive,,inactive,inactive,,inactive,inactive,inactive,inactive,inactive,inactive
COc1ccc(Cl)cc1C(=O)NCCc1ccc(S(=O)(=O)NC(=O)NC2CCCCC2)cc1,inactive,inactive,inactive,inactive,inactive,inactive,,inactive,inactive,inactive,inactive,inactive,inactive,inactive,inactive,inactive,inactive,inactive,inactive,inactive
CN(C)CCCN1c2ccccc2Sc2ccc(Cl)cc21,13.5 µM (active),inactive,3.01 µM (active),4.78 µM (active),9.53 µM (active),,,inactive,8.49 µM (active),inactive,4.47 µM (active),,,,,10 µM (active),10 µM (active),6.75 µM (active),7.08 µM (active),
Oc1ccc(C(O)CNCCCCCCNCC(O)c2ccc(O)c(O)c2)cc1O (stereo not given),9.53 µM (active),inactive,10.7 µM (active),15.1 µM (active),,10 µM (active),,inactive,13.5 µM (active),,6.31 µM (active),,,10 µM (active),,,,,inactive,
O=C(CCCN1CCN(c2ccccn2)CC1)c1ccc(F)cc1,inactive,inactive,,,inactive,inactive,inactive,inactive,inactive,inactive,inactive,inactive,inactive,inactive,inactive,inactive,inactive,inactive,inactive,inactive
CC1(C)OC(=O)NC1=O,inactive,inactive,inactive,inactive,inactive,inactive,inactive,inactive,inactive,inactive,inactive,inactive,inactive,inactive,inactive,inactive,inactive,inactive,inactive,inactive
O=S(=O)(O)c1cc(I)c(O)c2ncccc12,inactive,inactive,inactive,inactive,inactive,inactive,inactive,inactive,inactive,inactive,,inactive,inactive,inactive,inactive,inactive,inactive,inactive,inactive,inactive
COC(=O)C1=C(C)NC(C)=C(C(=O)OC)C1c1ccccc1[N+](=O)[O-],inactive,inactive,inactive,,inactive,inactive,inactive,inactive,inactive,inactive,,inactive,inactive,inactive,inactive,inactive,inactive,inactive,inactive,inactive
Cc1ccc(C(C)C)cc2c(C)ccc1-2,inactive,inactive,,inactive,,inactive,inactive,inactive,inactive,inactive,inactive,inactive,inactive,inactive,inactive,inactive,inactive,inactive,inactive,inactive
Nc1ccc(S(=O)(=O)NC(=O)c2ccccc2)cc1,inactive,inactive,inactive,inactive,inactive,inactive,inactive,inactive,inactive,inactive,inactive,inactive,inactive,inactive,inactive,inactive,inactive,inactive,inactive,inactive
